For some assays here: Potency and affinity values are given separately. Activity calls are given as the source filed them. No rule for the calls is given here.
Target: Plasmodium falciparum protein kinase 6 (PK6, PF3D7_1337100) (UniProt Q8IDW1)
Test: PfPK6 kinase inhibitors, biochemical, TCAMS library (AID 1159586)
Settings: recombinant PfPK6, Kinase-Glo ATP depletion luminescence

Plasmodium falciparum protein kinase 6 (PK6, PF3D7_1337100), sequence (Q8IDW1 1-305): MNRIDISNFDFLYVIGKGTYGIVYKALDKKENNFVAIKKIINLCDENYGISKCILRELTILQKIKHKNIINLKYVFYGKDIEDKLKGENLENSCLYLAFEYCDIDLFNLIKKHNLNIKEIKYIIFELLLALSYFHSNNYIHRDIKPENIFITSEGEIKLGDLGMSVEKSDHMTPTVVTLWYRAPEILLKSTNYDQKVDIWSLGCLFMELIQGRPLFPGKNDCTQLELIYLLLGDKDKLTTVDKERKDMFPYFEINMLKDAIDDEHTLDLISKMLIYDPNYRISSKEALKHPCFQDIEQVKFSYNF

outcome, inactive:
CCn1c(Cc2ccccc2)nnc1SCC(=O)N1c2ccccc2Sc2ccccc21, CCCc1ccc(S(=O)(=O)NC2CCN(c3ccnc(Nc4ccc(OC)cc4)n3)C2)cc1 (stereo not given), CCc1cc2c(O)c([N+](=O)[O-])c(=O)oc2cc1OCCCCCOc1cc2oc(=O)c([N+](=O)[O-])c(O)c2cc1CC, CCCCOc1ccc(C(O)C(CN2CCCCC2)c2ccccc2)cc1 (stereo not given), O=C(Cc1cccs1)NCC(c1ccccc1Cl)c1c[nH]c2ccccc12 (stereo not given), O=C(Nc1ccc(OC2CCN(Cc3ccc(F)cc3)CC2)cc1)c1cccs1, Cc1cc(C(F)(F)F)n2nc(C(=O)N(Cc3cncn3Cc3cccc(F)c3)CC3CC3)cc2n1, O=C(/C=C/c1ccc(Cl)c(Cl)c1)NCCCCCN1CCCN(C(=O)Nc2ccc(F)c(Cl)c2)CC1, COc1ccc(CN2CCC(NCc3cccc(C(F)(F)F)c3)CC2)cc1, Cc1cccc2[nH]c(-c3cccc(-c4cccc(NC(=O)C5CC(=O)Nc6ccccc65)c4)c3)nc12 (stereo not given), COc1ccc2ccccc2c1C=NNc1ccnc2cc(Cl)ccc12, Cc1nn(-c2ccc(Cl)cc2)c2[nH]c(CN3CCN(c4cccc(Cl)c4)CC3)cc(=O)c12, O=C(Nc1cccc(CN2CCCN(Cc3ccc(O)cc3)CC2)c1)c1cc(F)cc(F)c1, CC(C)N(CCOc1ccc2c(c1)N(C(=O)Nc1cc(Br)cc(C(F)(F)F)c1)CC2)C(C)C, Cc1ccc2cc(NC(=O)CCCCCCCON3C(N)=NC(N)=NC34CCCCC4)ccc2n1, CCOc1ccc(-c2cc3nc(C4CCNCC4)c(C(=O)Nc4ccc(C)cc4Cl)cn3n2)cc1, COc1ccccc1CNc1nc(Nc2ccccc2C)nc2ccccc12, O=C(/C=C/c1ccccc1)N1CCOC(CCN2CCC(c3ccccc3)CC2)(c2ccc(Cl)c(Cl)c2)C1 (stereo not given), COCCCNc1sc(S(=O)(=O)c2ccccc2)nc1S(=O)(=O)c1ccc(Cl)cc1, CC(C)c1ccc(NC(=O)c2ccc(C(=O)NCC3CCN(CC4CCCCC4)CC3)cc2)cc1, CCOC(=O)C(NC(=O)c1ccc([N+](=O)[O-])o1)C(C)C (stereo not given), O=C(Nc1cccc(OCCN2CCCC2)c1)Nc1ccc(Cl)c(Cl)c1, COc1ccc2ccccc2c1CNCC1CCN(CC2CCCCC2)CC1, COc1cc2c(cc1S(=O)(=O)c1ccc(NC(=O)Nc3ccc(F)cc3)cc1)CCN(C)CC2, CCNc1cc(C(=O)N[C@@H](Cc2ccoc2)[C@H](O)CNC(C)CCCC(C)C)cc(N2CCCCS2(=O)=O)c1 (stereo not given in full), O=c1cc(NCCC(CNCc2ccc(Br)o2)NCc2cc(Br)cc(Br)c2)[nH]c2ccccc12 (stereo not given), CCNc1cc(C(=O)N[C@@H](Cc2ccccc2)[C@H](O)CNC(C)(C)CC(C)(C)C)c(F)c(N2CCCCS2(=O)=O)c1, CS(=O)(=O)c1ccc(CCNCc2ccc(-c3ccc(CN(C(=O)C4CC(=O)c5ccccc54)C4CCN(Cc5ccccc5)CC4)cc3)nc2)cc1 (stereo not given), O=C(NC1CCCCC1)N(Cc1ccc(-c2ccc(CNC3CCCC3)cc2)cc1)C1CCN(Cc2ccccc2)CC1, CCCCCCCCc1[nH]c(C)c(Br)c(=O)c1Br, O=C1C[C@@H]([S@@](=O)Cc2nccs2)N1CCOCCCCCCc1ccc(Cl)cc1, Cc1ccc2[nH]c3c(NCCCN4CCOCC4)ncnc3c2c1, c1ccc2c(c1)CN(Cc1cc3ccccc3[nH]1)CC1(CCN(Cc3c[nH]c4cnccc34)CC1)O2, CC1(C)N=C(N)N=C(N)N1OCCCc1cc(Cl)c(Cl)cc1Cl, O=C(NCc1ccc2c(c1)OCO2)c1nn(CCN2CCC(N3CCCC3)CC2)cc1-c1ccc(Cl)c(Cl)c1, COc1ccc(N(c2nc(-c3cc(Cl)ccc3Cl)cs2)C2CCNC2)cc1 (stereo not given), O=S(=O)(c1cc(Cl)sc1Cl)N(CCC(O)(C(F)(F)F)C(F)(F)F)Cc1cccc(O)c1, CC1CCC2(CC1)N=C(N)N=C(N)N2OCc1cc2ccccc2c2ccccc12 (stereo not given), Cc1ccccc1CCNC(=O)c1cnc(N2CCN(c3ccncc3)CC2)c(Cl)c1, CCCN(CCC)CCOc1ccc(C(O)(C#CC(O)(c2ccc(OCCN(CCC)CCC)cc2)c2cccc(Cl)c2)c2cccc(Cl)c2)cc1 (stereo not given)

Target: Protein kinase 7 (PK7), Plasmodium falciparum 3D7 (PF3D7_0213400) (UniProt Q7YTF7)
Sequence (Q7YTF7 1-343): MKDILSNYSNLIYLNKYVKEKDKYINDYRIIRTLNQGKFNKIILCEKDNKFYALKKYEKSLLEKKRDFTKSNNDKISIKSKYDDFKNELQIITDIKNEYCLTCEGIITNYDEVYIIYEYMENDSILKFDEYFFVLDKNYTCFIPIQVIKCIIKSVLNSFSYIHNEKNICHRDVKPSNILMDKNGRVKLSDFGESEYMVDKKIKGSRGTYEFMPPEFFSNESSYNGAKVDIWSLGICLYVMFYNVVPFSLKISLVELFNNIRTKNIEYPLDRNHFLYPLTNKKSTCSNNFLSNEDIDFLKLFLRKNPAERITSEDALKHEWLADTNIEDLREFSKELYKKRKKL
Test: inhibition of Plasmodium PK7 catalytic activity – biochemical, TCAMS antimalarial set, Kinase-Glo luminescence (AID 1159587)
Settings: recombinant PfPK7, Kinase-Glo ATP depletion luminescence

outcome, inactive:
CCn1c(Cc2ccccc2)nnc1SCC(=O)N1c2ccccc2Sc2ccccc21, CCCc1ccc(S(=O)(=O)NC2CCN(c3ccnc(Nc4ccc(OC)cc4)n3)C2)cc1 (stereo not given), CCc1cc2c(O)c([N+](=O)[O-])c(=O)oc2cc1OCCCCCOc1cc2oc(=O)c([N+](=O)[O-])c(O)c2cc1CC, CCCCOc1ccc(C(O)C(CN2CCCCC2)c2ccccc2)cc1 (stereo not given), O=C(Cc1cccs1)NCC(c1ccccc1Cl)c1c[nH]c2ccccc12 (stereo not given), O=C(Nc1ccc(OC2CCN(Cc3ccc(F)cc3)CC2)cc1)c1cccs1, Cc1cc(C(F)(F)F)n2nc(C(=O)N(Cc3cncn3Cc3cccc(F)c3)CC3CC3)cc2n1, O=C(/C=C/c1ccc(Cl)c(Cl)c1)NCCCCCN1CCCN(C(=O)Nc2ccc(F)c(Cl)c2)CC1, COc1ccc(CN2CCC(NCc3cccc(C(F)(F)F)c3)CC2)cc1, Cc1cccc2[nH]c(-c3cccc(-c4cccc(NC(=O)C5CC(=O)Nc6ccccc65)c4)c3)nc12 (stereo not given), COc1ccc2ccccc2c1C=NNc1ccnc2cc(Cl)ccc12, Cc1nn(-c2ccc(Cl)cc2)c2[nH]c(CN3CCN(c4cccc(Cl)c4)CC3)cc(=O)c12, O=C(Nc1cccc(CN2CCCN(Cc3ccc(O)cc3)CC2)c1)c1cc(F)cc(F)c1, CC(C)N(CCOc1ccc2c(c1)N(C(=O)Nc1cc(Br)cc(C(F)(F)F)c1)CC2)C(C)C, Cc1ccc2cc(NC(=O)CCCCCCCON3C(N)=NC(N)=NC34CCCCC4)ccc2n1, CCOc1ccc(-c2cc3nc(C4CCNCC4)c(C(=O)Nc4ccc(C)cc4Cl)cn3n2)cc1, COc1ccccc1CNc1nc(Nc2ccccc2C)nc2ccccc12, O=C(/C=C/c1ccccc1)N1CCOC(CCN2CCC(c3ccccc3)CC2)(c2ccc(Cl)c(Cl)c2)C1 (stereo not given), COCCCNc1sc(S(=O)(=O)c2ccccc2)nc1S(=O)(=O)c1ccc(Cl)cc1, CC(C)c1ccc(NC(=O)c2ccc(C(=O)NCC3CCN(CC4CCCCC4)CC3)cc2)cc1, CCOC(=O)C(NC(=O)c1ccc([N+](=O)[O-])o1)C(C)C (stereo not given), O=C(Nc1cccc(OCCN2CCCC2)c1)Nc1ccc(Cl)c(Cl)c1, COc1ccc2ccccc2c1CNCC1CCN(CC2CCCCC2)CC1, COc1cc2c(cc1S(=O)(=O)c1ccc(NC(=O)Nc3ccc(F)cc3)cc1)CCN(C)CC2, CCNc1cc(C(=O)N[C@@H](Cc2ccoc2)[C@H](O)CNC(C)CCCC(C)C)cc(N2CCCCS2(=O)=O)c1 (stereo not given in full), O=c1cc(NCCC(CNCc2ccc(Br)o2)NCc2cc(Br)cc(Br)c2)[nH]c2ccccc12 (stereo not given), CCNc1cc(C(=O)N[C@@H](Cc2ccccc2)[C@H](O)CNC(C)(C)CC(C)(C)C)c(F)c(N2CCCCS2(=O)=O)c1, CS(=O)(=O)c1ccc(CCNCc2ccc(-c3ccc(CN(C(=O)C4CC(=O)c5ccccc54)C4CCN(Cc5ccccc5)CC4)cc3)nc2)cc1 (stereo not given), O=C(NC1CCCCC1)N(Cc1ccc(-c2ccc(CNC3CCCC3)cc2)cc1)C1CCN(Cc2ccccc2)CC1, CCCCCCCCc1[nH]c(C)c(Br)c(=O)c1Br, O=C1C[C@@H]([S@@](=O)Cc2nccs2)N1CCOCCCCCCc1ccc(Cl)cc1, Cc1ccc2[nH]c3c(NCCCN4CCOCC4)ncnc3c2c1, c1ccc2c(c1)CN(Cc1cc3ccccc3[nH]1)CC1(CCN(Cc3c[nH]c4cnccc34)CC1)O2, CC1(C)N=C(N)N=C(N)N1OCCCc1cc(Cl)c(Cl)cc1Cl, O=C(NCc1ccc2c(c1)OCO2)c1nn(CCN2CCC(N3CCCC3)CC2)cc1-c1ccc(Cl)c(Cl)c1, COc1ccc(N(c2nc(-c3cc(Cl)ccc3Cl)cs2)C2CCNC2)cc1 (stereo not given), O=S(=O)(c1cc(Cl)sc1Cl)N(CCC(O)(C(F)(F)F)C(F)(F)F)Cc1cccc(O)c1, CC1CCC2(CC1)N=C(N)N=C(N)N2OCc1cc2ccccc2c2ccccc12 (stereo not given), Cc1ccccc1CCNC(=O)c1cnc(N2CCN(c3ccncc3)CC2)c(Cl)c1, CCCN(CCC)CCOc1ccc(C(O)(C#CC(O)(c2ccc(OCCN(CCC)CCC)cc2)c2cccc(Cl)c2)c2cccc(Cl)c2)cc1 (stereo not given)

From PubChem BioAssay
